Experimental data: PubChem BioAssay (NCATS)
Several values for one entry are separate records, joined by “and”; a condition that tells them apart may be missing. Equal entries are not always repeated. Inconclusive results are not listed. Activity calls are given as the source filed them. The call rests on the fitted dose curve; in most records, active means well fitted curve in the direction sought with a large enough effect; inconclusive means small, poorly fitted or top-dose-only effect, or another doubt; inactive means no such curve, though single readings can be large; an effect the other way counts as inactive or inconclusive.

Tests used:
CRL-7250 = normal cell line; assay: Cytotoxic Profiling of Annotated Libraries Using Quantitative High-Throughput Screening (AID 1296008); details: Five cell lines viability, CellTiter-Glo ATP luminescence, 48-72 h; max response: active compounds read low; further: nearly all actives have a fitted effect of over 60% in size; further: potency means the concentration at half of the fitted maximal effect; on max response: on the % scale 0 is the no-effect control and ±100 the full control effect
Method in brief: (§1)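 Cells exposed to compounds for 48 or 72 hr at 37 degrees Celsius. Viability read as ATP-coupled luminescence with CellTiter-Glo after 10 min at room temperature.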

HEK293 = assay: as above; details: Five cell lines viability, CellTiter-Glo ATP luminescence, 48-72 h; max response: active compounds read low
Method in brief: as §1

HaCat [1] = assay: as above; details: Five cell lines viability, CellTiter-Glo ATP luminescence, 48-72 h; max response: active compounds read low
Method in brief: as §1

KB-3-1 = assay: as above; details: Five cell lines viability, CellTiter-Glo ATP luminescence, 48-72 h; max response: active compounds read low
Method in brief: as §1

NIH3T3 [2] = assay: as above; details: Five cell lines viability, CellTiter-Glo ATP luminescence, 48-72 h; max response: active compounds read low
Method in brief: as §1

HACAT [3] = assay: qHTS assay to identify novel small-molecules to repurpose for Merkel cell carcinoma treatment (AID 1296009); details: MCC and control cell lines, CellTiter-Glo viability, 72 h; at 44.8 µM (top of the series) unless noted; further: nearly all actives have a fitted effect of over 60% in size; further: potency means the concentration at half of the fitted maximal effect
Method in brief: (§2)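 Cells were treated for 72 hr at 37 degree celsius with compounds in 8- or 11-point dose response. Viability was read by CellTiter-Glo luminescence, normalized to no-cell (cytotoxicity) and DMSO controls.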

MCC-13 = assay: as above; details: MCC and control cell lines, CellTiter-Glo viability, 72 h; series mostly up to 46 µM
Method in brief: as §2

MCC-26 = assay: as above; details: MCC and control cell lines, CellTiter-Glo viability, 72 h; series mostly up to 46 µM
Method in brief: as §2

C33A = assay: Primary qHTS to identify gynecologic anti-cancer compounds using libraries of approved drugs and bioactive compounds (AID 1345084); details: Gynecologic cancer cell panel viability, ATPlite luminescence, 48 h; series mostly up to 57.5 µM; further: nearly all actives have a fitted effect of over 55% in size; further: potency means the concentration at half of the fitted maximal effect
Method in brief: (§3)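 In this quantitative HTS, cell killing is estimated from loss of ATP-dependent luciferase light. Cells see five compound concentrations over a 48 h exposure.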

TAB109 = assay: qHTS profiling for inhibitors of Plasmodium falciparum proliferation (AID 504749); details: P. falciparum in erythrocytes, SYBR Green DNA, 72 h; series mostly up to 28.7 µM
Method in brief: (§4)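 P. falciparum-infected erythrocytes (0.3% parasitemia, 2.5% hematocrit) incubated with compound 72 h at 37 C, 5% CO2. Parasite DNA detected by SYBR Green after lysis, overnight at room temperature; normalised to 0.29 uM artemisinin and DMSO.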

TAB113 = assay: as above; details: P. falciparum in erythrocytes, SYBR Green DNA, 72 h; series mostly up to 28.7 µM
Method in brief: as §4

TAB165 = assay: as above; details: P. falciparum in erythrocytes, SYBR Green DNA, 72 h; series mostly up to 28.7 µM
Method in brief: as §4

W2 = assay: as above; details: P. falciparum in erythrocytes, SYBR Green DNA, 72 h; series mostly up to 28.7 µM
Method in brief: as §4

HEK293T = assay: qHTS assay to identify novel small-molecules to repurpose for Merkel cell carcinoma treatment (AID 1296009); details: MCC and control cell lines, CellTiter-Glo viability, 72 h; at 44.8 µM (top of the series); further: nearly all actives have a fitted effect of over 60% in size; further: potency means the concentration at half of the fitted maximal effect
Method in brief: as §2

MKL-1 = assay: as above; details: MCC and control cell lines, CellTiter-Glo viability, 72 h; series mostly up to 46 µM
Method in brief: as §2

MKL-2 = assay: as above; details: MCC and control cell lines, CellTiter-Glo viability, 72 h; series mostly up to 46 µM
Method in brief: as §2

UISO = assay: as above; details: MCC and control cell lines, CellTiter-Glo viability, 72 h; series mostly up to 46 µM
Method in brief: as §2

WaGa = assay: as above; details: MCC and control cell lines, CellTiter-Glo viability, 72 h; series mostly up to 46 µM
Method in brief: as §2

CAOV3 = assay: Primary qHTS to identify gynecologic anti-cancer compounds using libraries of approved drugs and bioactive compounds (AID 1345084); details: Gynecologic cancer cell panel viability, ATPlite luminescence, 48 h; series mostly up to 57.5 µM; further: nearly all actives have a fitted effect of over 55% in size; further: potency means the concentration at half of the fitted maximal effect
Method in brief: as §3

NIH3T3 [4] = assay: qHTS assay to identify novel small-molecules to repurpose for Merkel cell carcinoma treatment (AID 1296009); details: MCC and control cell lines, CellTiter-Glo viability, 72 h; at 44.8 µM (top of the series) unless noted; further: nearly all actives have a fitted effect of over 60% in size; further: potency means the concentration at half of the fitted maximal effect
Method in brief: as §2

CCOc1ccc(Nc2nc(-c3c(C)nc4ccccn34)cs2)cc1
active: Potency (CRL-7250) 146 nM | Potency (HEK293) 46.1 nM | Potency (KB-3-1) 33.2 nM and 32.6 nM | Potency (NIH3T3 [2]) 5.3 nM and 73.1 nM | Potency (MCC-13) 37.2 nM | Potency (MCC-26) 52.6 nM | Potency (C33A) 355 nM
inactive: max response (HaCat [1]) 3.42% | outcome (HaCat [1]) | outcome (HACAT [3])

CC(=O)CCCCn1c(=O)c2c(ncn2C)n(C)c1=O
inactive: outcome (TAB109) | Potency (TAB113) | Potency (TAB165) | Potency (W2) | max response (CRL-7250) -2.71% and -0.425% | max response (HEK293) -3.31% | outcome (HEK293) | max response (HaCat [1]) -9.06% | outcome (HaCat [1]) | max response (KB-3-1) -13.9% | outcome (KB-3-1) | max response (NIH3T3 [2]) 4.69% and 0.479% | outcome (HACAT [3]) | outcome (HEK293T) | Potency (MCC-13) | Potency (MKL-1) | Potency (MKL-2) | Potency (UISO) | Potency (WaGa) | Potency (C33A) | Potency (CAOV3)

Cc1c(NC(=O)c2ccc(C(C)(C)C)cc2)cccc1-c1cn(C)c(=O)c(Nc2ccc(C(=O)N3CCOCC3)cc2)n1
inactive: max response (CRL-7250) 2.1% | outcome (CRL-7250) | max response (HaCat [1]) -8.79% | max response (KB-3-1) 3.17% and -18.9% | max response (NIH3T3 [2]) -19.5% and -5.9% | Potency (MCC-13) | Potency (MCC-26) | Potency (MKL-1) | Potency (MKL-2) | Potency (WaGa) | Potency (C33A) | Potency (CAOV3)
active: Potency (HEK293) 11800 nM

CC(C(=O)O)c1ccc(-c2ccccc2)c(F)c1 (stereo unspecified)
inactive: max response (CRL-7250) 2.91% | max response (HEK293) 1.61% | outcome (HaCat [1]) | max response (KB-3-1) -1.08% and -0.207% | max response (NIH3T3 [2]) -0.252% | outcome (HACAT [3]) | Potency (MCC-13) | Potency (MCC-26) | Potency (MKL-1) | Potency (MKL-2) | Potency (UISO) | Potency (WaGa)

COc1ccc(-c2coc3cc(O)ccc3c2=O)cc1
inactive: outcome (CRL-7250) | max response (HEK293) -7.99% | outcome (HaCat [1]) | max response (KB-3-1) 7.74% | max response (NIH3T3 [2]) -7.78% | outcome (HACAT [3]) | Potency (MCC-13) | Potency (MCC-26) | Potency (MKL-1) | Potency (MKL-2) | Potency (UISO) | Potency (WaGa)

O=C1NCC2(CCN(CCc3ccccc3)CC2)O1
inactive: outcome (TAB109) | Potency (TAB113) | Potency (TAB165) | Potency (W2) | outcome (CRL-7250) | outcome (HEK293) | outcome (HaCat [1]) | max response (KB-3-1) 9.9% | outcome (NIH3T3 [2]) | outcome (HACAT [3]) | outcome (HEK293T) | Potency (MCC-13) | Potency (MCC-26) | Potency (MKL-1) | Potency (MKL-2) | outcome (NIH3T3 [4]) | Potency (UISO) | Potency (WaGa) | Potency (C33A) | Potency (CAOV3)

NCCS
inactive: outcome (TAB109) | Potency (TAB113) | Potency (TAB165) | Potency (W2) | max response (CRL-7250) -9.34% | outcome (HEK293) | outcome (HaCat [1]) | max response (KB-3-1) -0.944% and -2.01% | max response (NIH3T3 [2]) 4.3% | outcome (HACAT [3]) | outcome (HEK293T) | Potency (MCC-13) | Potency (MKL-1) | Potency (MKL-2) | Potency (UISO) | Potency (WaGa) | Potency (C33A) | Potency (CAOV3)

Cn1c(N2CCCCS2(=O)=O)nc(C(=O)NCc2ccc(F)cc2)c(O)c1=O
inactive: max response (CRL-7250) -1.04% and -2.16% | max response (HEK293) -2.82% and 1.1% | outcome (HaCat [1]) | max response (KB-3-1) 0.163% and -14.6% | max response (NIH3T3 [2]) -0.0051% | outcome (NIH3T3 [2]) | outcome (HACAT [3]) | Potency (MCC-13) | Potency (MKL-1) | Potency (MKL-2) | outcome (NIH3T3 [4]) | Potency (UISO) | Potency (WaGa) | Potency (C33A) | Potency (CAOV3)

CC1(C)CCC[C@@]2(C)[C@@H]1CC[C@@]1(C)OC(=O)C[C@H]21
inactive: max response (CRL-7250) 1.92% | max response (HEK293) -1.67% | outcome (HaCat [1]) | max response (KB-3-1) 5.91% | max response (NIH3T3 [2]) 1.1% | outcome (HACAT [3]) | Potency (MCC-13) | Potency (MCC-26) | Potency (MKL-1) | Potency (MKL-2) | Potency (UISO) | Potency (WaGa)

CC(=O)O[C@]1(C(C)=O)CC[C@@H]2[C@@H]3C[C@H](C)C4=CC(=O)CC[C@]4(C)[C@H]3CC[C@@]21C
inactive: max response (CRL-7250) 2.81% | outcome (HEK293) | outcome (HaCat [1]) | outcome (KB-3-1) | max response (NIH3T3 [2]) -6.3% | outcome (HACAT [3]) | outcome (HEK293T) | Potency (MCC-13) | Potency (MCC-26) | Potency (UISO)

CCCCCCCCCCCC1=C(O)C(=O)C=C(O)C1=O
active: Potency (MKL-1) 2960 nM | Potency (WaGa) 2960 nM
inactive: outcome (CRL-7250) | outcome (HEK293) | outcome (HaCat [1]) | outcome (KB-3-1) | max response (NIH3T3 [2]) -3.68% | outcome (HACAT [3]) | outcome (HEK293T) | Potency (MCC-13) | Potency (MCC-26) | Potency (UISO)

C=C1C(=O)OC(CCCCCCCC)C1C(=O)O (stereo unspecified)
inactive: outcome (CRL-7250) | outcome (HEK293) | outcome (HaCat [1]) | max response (KB-3-1) -17.3% | max response (NIH3T3 [2]) 2.38% | outcome (HACAT [3]) | outcome (HEK293T) | Potency (MCC-13) | Potency (MCC-26) | Potency (MKL-1) | Potency (MKL-2) | Potency (UISO) | Potency (WaGa)

CCN(CC)C(=O)c1ccc(O)c(OC)c1
inactive: outcome (TAB109) | Potency (TAB113) | Potency (TAB165) | Potency (W2) | max response (CRL-7250) -9.2% | max response (HEK293) -4.79% | outcome (HaCat [1]) | max response (KB-3-1) 2.39% and -3.02% | max response (NIH3T3 [2]) -4.21% | outcome (HACAT [3]) | Potency (MCC-13) | Potency (MCC-26) | Potency (MKL-1) | Potency (MKL-2) | Potency (UISO) | Potency (WaGa) | Potency (C33A) | Potency (CAOV3)
